# The whole screen tested about 310,000 compounds, of which about 14,000 (4.5%) showed an effect of 50% or more. Effects have a minus sign here. The full list was thinned out, with strong results kept by preference.
# Molecular target: human ether-à-go-go-related gene (hERG) potassium channel (human, UniProt Q12809)
# Experiment: primary screen, population patch clamp on CHO cells stably expressing hERG; higher = less effect of the substance
# 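Also: peak tail current of the secondary pulse compared with the same well before compound.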
# Chain of human ether-à-go-go-related gene (hERG) potassium channel (Q12809 whole entry, looked up): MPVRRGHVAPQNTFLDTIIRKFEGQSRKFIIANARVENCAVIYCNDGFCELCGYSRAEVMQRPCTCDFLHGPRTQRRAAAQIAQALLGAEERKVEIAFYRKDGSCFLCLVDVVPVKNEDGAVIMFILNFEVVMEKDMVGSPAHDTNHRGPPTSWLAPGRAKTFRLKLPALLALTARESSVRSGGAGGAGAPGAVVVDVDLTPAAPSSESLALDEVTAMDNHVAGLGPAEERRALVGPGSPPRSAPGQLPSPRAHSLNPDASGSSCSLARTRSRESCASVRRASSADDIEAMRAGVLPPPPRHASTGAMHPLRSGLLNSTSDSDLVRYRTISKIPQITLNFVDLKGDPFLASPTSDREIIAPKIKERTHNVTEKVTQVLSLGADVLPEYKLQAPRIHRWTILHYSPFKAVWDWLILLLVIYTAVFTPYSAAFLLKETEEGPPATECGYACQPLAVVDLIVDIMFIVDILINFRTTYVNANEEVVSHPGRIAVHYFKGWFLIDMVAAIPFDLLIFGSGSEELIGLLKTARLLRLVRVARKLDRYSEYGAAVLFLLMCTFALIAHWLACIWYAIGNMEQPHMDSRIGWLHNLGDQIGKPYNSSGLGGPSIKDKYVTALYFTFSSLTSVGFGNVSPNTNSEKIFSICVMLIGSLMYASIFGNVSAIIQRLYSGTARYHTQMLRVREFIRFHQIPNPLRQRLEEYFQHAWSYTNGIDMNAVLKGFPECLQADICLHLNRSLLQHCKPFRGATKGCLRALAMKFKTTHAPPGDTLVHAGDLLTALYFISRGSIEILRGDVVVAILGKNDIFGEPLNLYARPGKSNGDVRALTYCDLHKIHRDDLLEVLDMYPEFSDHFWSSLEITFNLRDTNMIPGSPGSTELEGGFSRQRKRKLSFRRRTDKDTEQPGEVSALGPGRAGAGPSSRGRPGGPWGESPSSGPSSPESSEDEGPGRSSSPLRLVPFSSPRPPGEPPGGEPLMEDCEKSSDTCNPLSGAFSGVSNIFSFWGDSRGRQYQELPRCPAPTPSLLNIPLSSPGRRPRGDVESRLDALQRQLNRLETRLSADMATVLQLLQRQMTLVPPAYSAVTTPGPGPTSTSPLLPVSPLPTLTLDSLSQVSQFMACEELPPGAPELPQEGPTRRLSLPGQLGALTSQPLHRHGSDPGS
row,Structure (SMILES),"hERG current change (%, negative = inhibition) at 10uM"
1,O=C(Nc1nnc(-c2ccc3c(c2)CCCC3)o1)C1CCCCC1,4.3%
2,O=C(c1ccco1)N1CCC(c2nc3ccccc3[nH]2)CC1,-5.9%
3,COc1cccc(NC(C)=[N+](C)CCNS(=O)(=O)c2ccc(Cl)cc2)c1.[I-],-64.4%
4,CC1CCc2ccccc2N1C(=N)N(C)C.Cl (stereo not drawn),3.44%
5,Cc1ccc(-c2nn(-c3ccc(F)cc3)cc2C(=O)NC2CCC(O)CC2)cc1 (stereo not drawn),14.4%
6,Cc1ccc(CSCC(=O)N(C)CC(=O)Nc2c(Cl)cccc2Cl)cc1,-9.07%
7,CCCC1=NN2C(=N)/C(=C\c3cc(C)n(-c4cc(C)cc(C)c4)c3C)C(=O)N=C2S1,-10.4%
8,CCN(CC)C(=O)CN(C#N)c1nc(C)cc(C)n1,19.4%
9,CC(=O)c1ccc(-c2ccc(/C=C(/Sc3n[nH]c(C)n3)C(=O)O)o2)cc1,-42.7%
10,CC(=O)N1c2ccc(S(=O)(=O)N3CCCC3C(=O)NCc3ccccc3Cl)cc2CC1C (stereo not drawn),-40%
11,O=C(N/N=C\c1cc(Br)c(Br)o1)c1cncc(Br)c1,7.62%
12,O=S(=O)(Nc1ccccn1)c1ccc(-n2cccn2)cc1,21.3%
13,Cc1cc(C(=O)CN2C(=O)C(=O)N(C)C2=O)c(C)n1-c1cccc(S(=O)(=O)N2CCOCC2)c1,-63.4%
14,CC(=O)N1CCN(CCN=CC2=C(O)CC(c3ccco3)CC2=O)CC1 (stereo not drawn),1.17%
15,O=C(/C=C/c1ccc(Cl)c(Cl)c1)NCCCn1ccnc1,-41.7%
16,O=C(Oc1ccc2c3c(c(=O)oc2c1)CCCC3)c1cccs1,-4.43%
17,COc1cc(/C=N/O)ccc1OCc1ccc(Cl)cc1,19.6%
18,O=C(NCCCN1CCCC1=O)c1cccc(Oc2ccccc2)c1,10.5%
19,CCOc1ccc(/C=C2/Sc3ccc(C(=O)N4CCN(C(=O)c5ccco5)CC4)cc3N(C)C2=O)cc1OC,-53.9%
20,Oc1ccccc1/C=N/Nc1nccnc1Cl,-0.0796%
21,COc1ccc(C(CC(=O)O)NC(C)=O)cc1OC (stereo not drawn),10.4%

row,Structure (SMILES),"hERG current change (%, negative = inhibition) at 10uM"
1,Fc1ccccc1CN1CCN(c2ncccn2)CC1,5.66%
2,Cc1cc(NC(=O)CCN2CCN(C)CC2)ccc1Br.Cl,-7.85%
3,COc1ccc(CN2CCCC(C(=O)c3cccc(Cl)c3)C2)cc1 (stereo not drawn),-57.4%
4,CN(c1ccc(OCC(=O)N2CCCCC2)cc1)S(=O)(=O)c1cccs1,-11.2%
5,COC(=O)c1cccc(NC(=S)N2CCN(c3ccccc3F)CC2)c1,5.71%
6,CC(=O)c1ccc(S(=O)(=O)NCCc2cn3ccc(C)cc3n2)cc1,-29.9%
7,O=C(c1cccc(NS(=O)(=O)c2cccc(F)c2)c1)N1CCN(c2ccccc2)CC1,-8.41%
8,CC(=O)N1CCN(CC(=O)Nc2ccc([N+](=O)[O-])cc2Br)CC1,-75.3%
9,CCOC(=O)C1CCN(C/C=C/c2ccccc2[N+](=O)[O-])CC1,-70.2%
10,CC(C)CC(=O)NC(=S)Nc1nc(-c2cccc3ccccc23)cs1,12.7%
11,COc1ccc2cc(-c3ccccc3)c(=O)oc2c1,18%
12,C=CCc1ccc(OCCCCOc2ccc(C(=O)O)cc2)c(OC)c1,14%
13,O=C(COC(=O)c1cc(S(=O)(=O)N2CCCC2)ccc1O)Nc1ccc(SC(F)F)cc1,-57.5%
14,COCCNC(=O)c1sc2ncn(CC(=O)Nc3ccc(C)c(Cl)c3)c(=O)c2c1C,10.5%
15,CCSc1nnc(NC(=O)Cc2cc(OC)c(OC)c(OC)c2)s1,8.27%
16,CC(=O)CCc1ccc(OCC(O)CNCCOc2ccc(C)cc2)cc1 (stereo not drawn),-55.9%
17,CCN(CC(=O)NCc1ccc(Cl)cc1)CC(=O)NC1(C#N)CCCC1,-19.2%
18,CCOc1ccc2nc(N(CCCN(C)C)C(=O)c3ccc(S(=O)(=O)N4CCc5ccccc5C4)cc3)sc2c1.Cl,-1.08%
19,CSc1snc(SCC(N)=O)c1C#N,20.6%
20,Cc1cnc(NC(=O)CSc2c(Cl)cccc2Cl)s1,-6.06%
21,Cc1cccc(CSc2ccc3nnc(-c4cccs4)n3n2)c1,17.9%
